HP1b chromo inh: inhibitors of HP1-beta chromodomain binding to methylated histone tails. P83916. AlphaScreen HP1-beta / biotin-H3K9me3 peptide binding. Potency, µM (top dose mostly 114 µM), for the others: top-dose activity change, negative = inhibition, hits mostly inhibitors. 390,000 compounds, 0.56% hits; note: nearly all actives have a fitted effect of over 70% in size
Target sequence (P83916 whole entry, looked up): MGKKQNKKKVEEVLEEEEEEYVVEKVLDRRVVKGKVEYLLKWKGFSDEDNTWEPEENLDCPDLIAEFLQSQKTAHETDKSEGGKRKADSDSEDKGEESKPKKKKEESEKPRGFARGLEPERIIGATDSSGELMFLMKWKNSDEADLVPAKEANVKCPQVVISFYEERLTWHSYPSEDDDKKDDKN
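Compound inhibition of the preformed complex between 50 nM HP1-beta and 50 nM biotinylated H3K9me3 peptide was read by AlphaScreen. Buffer was PBS pH 7.4 with 0.01% Tween-20. Incubations ran 30 min at room temperature, with 10 ug/mL donor/acceptor beads.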
G9a inh: inhibitors of human histone lysine methyltransferase G9a | G9a H3K9 monomethylation, AlphaScreen, 2 h | Potency, µM (highest dose often 102 µM), for inactives: at the highest dose activity, negative = inhibition, actives largely listed as inhibitors | 350,000 compounds, 8.8% hits | AID 504332; note: % is set by controls: 0 for no effect and ±100 for the full control effect; nearly all actives have a fitted effect of over 75% in size
Target sequence (Q96KQ7 913-1193 limits assumed): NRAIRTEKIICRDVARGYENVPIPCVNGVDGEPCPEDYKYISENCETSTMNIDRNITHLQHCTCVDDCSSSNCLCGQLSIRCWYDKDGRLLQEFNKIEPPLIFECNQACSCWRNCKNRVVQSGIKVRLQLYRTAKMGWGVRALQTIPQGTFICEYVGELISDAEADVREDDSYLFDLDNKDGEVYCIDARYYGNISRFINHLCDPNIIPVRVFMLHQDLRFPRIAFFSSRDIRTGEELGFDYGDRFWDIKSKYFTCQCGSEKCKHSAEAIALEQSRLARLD
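Chemiluminescent proximity detection of H3K9 monomethylation, read after 10 min bead incubation in the dark. Reaction: 20 nM G9a, 500 nM biotin-H3K9 peptide, 20 uM SAM cofactor, 2 h, room temperature, following 15 min enzyme-compound preincubation.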
Sfp PPTase inh: blocks B. subtilis Sfp PPTase activity | Biochemical Sfp PPTase activity, qHTS | Potency, µM, for inactives: largest response in the series, negative = inhibition, usual class: inhibitors | 310,000 compounds, 3.5% hits | AID 1490;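 note: the enzyme is Sfp with the accession as filed and its product quenches rhodamine fluorescence; 0% = enzyme reaction without inhibitor and -100% = no enzyme wells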
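Compounds were incubated with enzyme (final 15 nM) for 15 min at room temperature before substrate addition started the reaction. Fluorescence at 525 nm excitation, 598 nm emission was recorded immediately and after 30 minutes.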
JMJD2A Tudor: JMJD2A Tudor domain (human) inhibition; AlphaScreen JMJD2A-Tudor / H3K4me3 peptide binding; Potency, µM (titrated, usually from 114 µM), inactives show at the highest dose activity change, negative = inhibition, usual class: inhibitors; 390,000 compounds, 4.4% hits; note: % is set by controls: 0 for no effect and ±100 for the full control effect; nearly all actives have a fitted effect of over 50% in size
L3MBTL1 block: L3MBTL1 (human) inhibition. 230,000 compounds, 0.66% hits. AlphaScreen L3MBTL1–H3K9me1 peptide binding. Potency, µM (doses to about 57.1 µM), for inactives: top-dose activity, negative = inhibition, usual class: inhibitors. AID 485360; note: % is set by controls: 0 for no effect and ±100 for the full control effect; nearly all actives have a fitted effect of over 60% in size
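First, the protein-peptide complex forms for 30 min at room temperature (L3MBTL1 50 nM, biotinylated H3K9me1 peptide 75 nM). Next, compounds are pin-transferred and incubated 30 min. Finally, AlphaScreen beads are added and read after 30 min.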
BAZ2B block: BAZ2B (human) inhibition. Q9UIF8. AlphaScreen BAZ2B-H3K14Ac peptide displacement. Potency, µM (top dose mostly 114 µM), inactives show at the highest dose activity change, negative = inhibition, actives largely listed as inhibitors. 360,000 compounds, 4.4% hits. AID 504333; note: % is set by controls: 0 for no effect and ±100 for the full control effect; nearly all actives have a fitted effect of over 60% in size
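In this displacement format the biotinylated H3(5-23) peptide acetylated at Lys14 serves as ligand at 50 nM, with BAZ2B at 50 nM in PBS pH 7.4 containing 0.01% Tween-20. Donor and acceptor beads are 10 ug/mL final.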
* hit, by the source's call; ? = inconclusive; nt = not tested or not shown; ! = not confirmed by another sample; [ ] = another dose, or the depositor's remark. A selection: hits, their analogues and other compounds. The true share with any hit is near 12%. Calls come from the whole dose curve; as a rule, active = well fitted curve in the direction sought with a large enough effect; inconclusive = small, poorly fitted or top-dose-only effect, or another doubt; inactive = no such curve, though single readings can be large; an effect the other way counts as inactive or inconclusive. Potency is the fitted concentration of half-maximal effect.

SMILES	HP1b chromo inh	G9a inh	Sfp PPTase inh	JMJD2A Tudor	L3MBTL1 block	BAZ2B block
Cc1cc2c(cc1S(=O)(=O)CCC(=O)N(C)Cc1ccccc1)OCC(=O)N2	?	11µM*	1%	20µM*!	3%	13µM*!
COc1ccc(-c2cc(C(=O)N3CCN(c4ncccn4)CC3)c3ccccc3n2)c(OC)c1	25%	?	-2%	-4%	1%	-1%
CC(C)NC[C@H](O)c1ccc(O)c(O)c1	12%	8.9µM*!	4µM*!	-15%	-1%	12%
CC(=O)Oc1ccc(-c2ccc(C(=O)NCCc3ccc(S(N)(=O)=O)cc3)cc2)cc1	-21%	71µM*	8%	-22%	nt	-6%
C=CCOC(=O)C1=C(C)NC(SCC(=O)NC(=O)OCC)=C(C#N)C1c1cccnc1 (configuration not stated)	45%	50µM*	?	-5%	2%	-6%
COc1ccc(C(=O)N(Cc2ccco2)Cc2cccs2)c(OC)c1	12%	nt	nt	-31%	nt	nt
CC(C)(C)C1CCC(=NNC(=S)Nc2cccnc2)CC1 (configuration not stated)	18%	10µM*	?	?	-25%	?
NCCCC(N)(C(=O)O)C(F)F (configuration not stated)	19%	7.1µM*!	-8%	-2%	6%	?
O=C(O)c1cc(Cl)ccc1-c1ccc(/C=C/c2cc(C(F)(F)F)[nH]c(=O)n2)o1	-3%	?	-21%	-12%	?	-25%
O=C(CSc1nc2ccccc2s1)Nn1cnnc1	41%	-25%[12.7 µM]	-17%	-16%	nt	?
CCOC(=O)c1c(/N=C/c2cccc([N+](=O)[O-])c2O)sc2c1CCC2	?	nt	18µM*	?	-2%	?
O=c1cc(O)nc(-c2ccccc2)s1	-23%	45µM*	13µM*	-9%[57.1 µM]	-26%	-14%
COc1ccc(/C=N/NS(=O)(=O)c2ccc(F)cc2)cc1COc1cc(F)ccc1[N+](=O)[O-]	45%	6.3µM*	-26%	-9%	-5%	-19%
COc1ccc(C2=Nn3c(nnc3-c3cc(OC)cc(OC)c3)SC2)cc1	nt	nt	-24%	-23%	nt	nt
CN(CC(=O)Nc1ccc(N2CCOCC2)cc1)C(=O)CCCOc1ccc(Cl)cc1Cl	5%	20µM*	nt	-29%	-6%	?
COc1cccc(Cn2ccn(-c3ccc(F)cc3)c(=O)c2=O)c1	50%	2%[59 µM]	nt	5%	nt	-1%
O=C(CSc1nnc(-c2cccnc2)s1)Nc1ccc(C(=O)O)cc1	16%	14µM*	-18%	-25%	10%	-12%
O=C(c1ccco1)N1CCN(C(c2ccccc2Cl)c2nnnn2Cc2ccco2)CC1 (configuration not stated)	-13%	-21%[59 µM]	50µM*	-5%[11.4 µM]	2%	?
COc1ccc2[nH]c3c(=O)n(CCCCC(=O)N4CCCC4)c(=S)[nH]c3c2c1	24%	2.2µM*	-9%	3.5µM*	-3%	-2%
COc1cc(C(=O)NCC(c2cccnc2)N2CCc3ccccc32)cc(OC)c1OC (configuration not stated)	19%	-5%[59 µM]	nt	-8%	nt	5%
CC(=O)Oc1ccc(N2C(=O)CCC2=O)cc1	38%	-38%[0.0925 µM]	8%	3%	nt	-3%
C=C(C)C(=O)OCCCCCCOc1ccc(C(=O)O)cc1	?	10%[12.7 µM]	6%	11µM*	-6%	?
CC(=O)c1ccc(NS(=O)(=O)c2cc(-c3cc(C)no3)ccc2C)cc1	32%	-2%[59 µM]	nt	-26%	nt	2%
CCOc1ccccc1CNC(=O)c1cccn1-c1nnc(N2CCCCC2)s1	-3%	-18%[59 µM]	nt	-27%	nt	-26%
COc1ccc(CNC(=O)Cn2c(=O)oc3cc(S(=O)(=O)N4CCCCCC4)ccc32)cc1	-17%	-1%[59 µM]	nt	-16%	nt	-8%
SMILES	HP1b chromo inh	G9a inh	Sfp PPTase inh	JMJD2A Tudor	L3MBTL1 block	BAZ2B block
Cc1cc(C)nc(SCC(=O)Nc2ccc(S(=O)(=O)Nc3onc(C)c3C)cc2)n1	44%	-16%	14%	-5%	7%	5%
COc1cccc(NC(=O)c2cc3c(-c4ccc(Cl)cc4)nn(C)c3s2)c1	66%	39%[59 µM]	nt	-24%	nt	nt
Nn1cnnc1N/N=C\c1ccc(-c2ccccc2[N+](=O)[O-])o1	-14%	35µM*	45µM*	?	-13%	?
CCCCN(CC)CCNC(=O)c1c(C)oc2ncnc(N3CCOCC3)c12	15%	-2%[59 µM]	nt	-11%	nt	9%[57.1 µM]
COc1ccc2c(c1)c1c(c(=O)n(Cc3ccccc3)c(=O)n1CC(=O)NCc1ccccc1Cl)n2C	36%	-5%[59 µM]	nt	6%	nt	1%
Fc1ccc(Nc2ncnc3ccccc23)cc1	34%	56µM*	-1%	-6%	-1%	-33%
Cc1cc(C)c(S(=O)(=O)NCCS(=O)(=O)N2CCN(c3ccccc3)CC2)c(C)c1	12%[57 µM]	-26%[59 µM]	nt	-28%	nt	-18%
CN(Cc1ccco1)S(=O)(=O)c1ccc(CN2C(=O)c3cccnc3C2=O)s1	10%	?	8%	32µM*	nt	-36%[57.1 µM]
CC(C)N1C(=S)N(Cc2ccco2)C(=O)C1CC(=O)Nc1ccccc1 (configuration not stated)	20%	50µM*	-39%	-19%	4%	?
CCCSc1ncc(Cl)c(C(=O)N2CCN(c3cccc(Cl)c3)CC2)n1	26%	12%[59 µM]	nt	-3%	nt	-7%
O=C(c1ccco1)N(c1ccccn1)c1ccccn1	33%	5%[2.33 µM]	-6%	2%	nt	-3%
COc1ccc(C(=O)O)cc1NC(=S)NC(=O)/C=C/c1ccc(C(C)C)cc1	6%	?	-23%	79µM*	nt	50µM*
Cc1ccc(C(C2=C(O)CC(C)(C)CC2=O)C2C(=O)CC(C)(C)CC2=O)o1 (configuration not stated)	61%	25µM*	-18%	-8%	2%	-31%
O=S1(=O)N=C(Oc2ccc(Br)cc2)c2ccccc21	nt	nt	nt	-30%	nt	nt
c1ccc(Cn2cnc3ccccc32)cc1	23%	-4%[59 µM]	20%	-9%	0%	4%
Cn1nnnc1SCCCNCc1ccccc1OCc1ccc(F)cc1	44%	-24%[59 µM]	nt	-16%	nt	-10%
CCN(CCNC(=O)c1cccc(N2CCCC2=O)c1)c1ccccc1	14%	50µM*	21%	-11%	nt	-27%
N#CCCN1CCCc2cc(N=Nc3ccc(C(F)(F)F)cc3)ccc21	11µM*	nt	8%	13µM*	?	5.6µM*
COC(=O)c1cc(NS(=O)(=O)c2ccc(N3CCCCC3)c([N+](=O)[O-])c2)cc(C(=O)OC)c1	-28%	?	8%	?	-22%	?
NC(=S)N/N=C/c1ccc(-c2ccc(SC(F)F)cc2)o1	14%	nt	?	-25%	28%	-8%
COc1ccc(C(CC(=O)Nc2ccc(C)cn2)N2Cc3ccccc3C2=O)cc1OC (configuration not stated)	24%	?	nt	-7%	nt	-37%
